{
  "source": "paper doi:10.1101/2024.03.05.583629",
  "key": {"[1]": {"target": "pT7_6His-AlfaTag-HOXD13 (human, UniProt P35453 263-343)", "sequence (P35453 263-343)": "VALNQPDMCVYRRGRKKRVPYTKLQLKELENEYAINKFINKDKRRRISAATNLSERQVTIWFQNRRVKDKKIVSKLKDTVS", "test": "PADIT-seq", "conditions": "dsDNA, one strand shown"}, "[2]": {"target": "pT7_6His-AlfaTag-ZIF268 (human, UniProt P18146 335-423)", "test": "PADIT-seq", "conditions": "dsDNA, one strand shown"}},
  "data": [
    {"sequence": "CTCGAGGATATCAAGATCTGGCCTCGGCGCAGTAAAAGGAACCTCTAGCTAGCCGACTCACTATAGGGATAATCGCCCTGAGCAAAGACC", "values": [
      {"measurement": "binding signal", "setting": "[1]", "value": "2.28 ± 0.0773", "unit": "log2FC"},
      {"measurement": "binding signal", "setting": "[2]", "value": "0.0357 ± 0.0818", "unit": "log2FC"}
    ]},
    {"sequence": "CTCGAGGATATCAAGATCTGGCCTCGGCGAATGGGCGGGAACCTCTAGCTAGCCGACTCACTATAGGGATAATCGCCCTGAGCAAAGACC", "values": [
      {"measurement": "binding signal", "setting": "[1]", "value": "-0.762 ± 0.106", "unit": "log2FC"},
      {"measurement": "binding signal", "setting": "[2]", "value": "0.0552 ± 0.0878", "unit": "log2FC"}
    ]},
    {"sequence": "CTCGAGGATATCAAGATCTGGCCTCGGCATTTTATACGGAACCTCTAGCTAGCCGACTCACTATAGGGATAATCGCCCTGAGCAAAGACC", "values": [
      {"measurement": "binding signal", "setting": "[1]", "value": "2.61 ± 0.0763", "unit": "log2FC"},
      {"measurement": "binding signal", "setting": "[2]", "value": "0.0469 ± 0.0817", "unit": "log2FC"}
    ]},
    {"sequence": "CTCGAGGATATCAAGATCTGGCCTCGGCGCATGGGCGGGAACCTCTAGCTAGCCGACTCACTATAGGGATAATCGCCCTGAGCAAAGACC", "values": [
      {"measurement": "binding signal", "setting": "[1]", "value": "-0.757 ± 0.112", "unit": "log2FC"},
      {"measurement": "binding signal", "setting": "[2]", "value": "0.51 ± 0.0916", "unit": "log2FC"}
    ]},
    {"sequence": "CTCGAGGATATCAAGATCTGGCCTCGGCATTTTAGGGGGAACCTCTAGCTAGCCGACTCACTATAGGGATAATCGCCCTGAGCAAAGACC", "values": [
      {"measurement": "binding signal", "setting": "[1]", "value": "1.57 ± 0.105", "unit": "log2FC"},
      {"measurement": "binding signal", "setting": "[2]", "value": "0.0683 ± 0.108", "unit": "log2FC"}
    ]},
    {"sequence": "CTCGAGGATATCAAGATCTGGCCTCGGCTGGCTAAAAGGAACCTCTAGCTAGCCGACTCACTATAGGGATAATCGCCCTGAGCAAAGACC", "values": [
      {"measurement": "binding signal", "setting": "[1]", "value": "-0.708 ± 0.106", "unit": "log2FC"},
      {"measurement": "binding signal", "setting": "[2]", "value": "0.0373 ± 0.0882", "unit": "log2FC"}
    ]},
    {"sequence": "CTCGAGGATATCAAGATCTGGCCTCGGCCAAGTAAAAGGAACCTCTAGCTAGCCGACTCACTATAGGGATAATCGCCCTGAGCAAAGACC", "values": [
      {"measurement": "binding signal", "setting": "[1]", "value": "0.682 ± 0.11", "unit": "log2FC"},
      {"measurement": "binding signal", "setting": "[2]", "value": "0.0157 ± 0.107", "unit": "log2FC"}
    ]},
    {"sequence": "CTCGAGGATATCAAGATCTGGCCTCGGCATCTTAAAAGGAACCTCTAGCTAGCCGACTCACTATAGGGATAATCGCCCTGAGCAAAGACC", "values": [
      {"measurement": "binding signal", "setting": "[1]", "value": "1.62 ± 0.0869", "unit": "log2FC"},
      {"measurement": "binding signal", "setting": "[2]", "value": "0.00209 ± 0.0901", "unit": "log2FC"}
    ]},
    {"sequence": "CTCGAGGATATCAAGATCTGGCCTCGGCGCGTGGAGTGGAACCTCTAGCTAGCCGACTCACTATAGGGATAATCGCCCTGAGCAAAGACC", "values": [
      {"measurement": "binding signal", "setting": "[1]", "value": "-0.822 ± 0.144", "unit": "log2FC"},
      {"measurement": "binding signal", "setting": "[2]", "value": "0.252 ± 0.117", "unit": "log2FC"}
    ]}
  ]
}
